Assay results reported in PubChem BioAssay (EPA / NIEHS).
Several values for one entry are separate records, joined by “and”; a condition that tells them apart may be missing. Identical values can stand only once. More than one record can exist for a structure, and the calls need not agree. Activity calls are given as the source filed them. The calls were made as follows: active = hit-call score of the fitted dose curve at least 0.9, where 1 is the maximum; inactive = score below 0.9.

Read-out: C-C motif chemokine 2 (Homo sapiens) (UniProt P13500)
Assay: BSK_KF3CT_MCP1: BioMAP Diversity Plus: KF3CT Assay for Monocyte Chemoattractant Protein 1 (MCP1/CCL2) Biomarker Activity (AID 2283073)
Settings: primary human keratinocytes with fibroblasts; actives raise or lower the signal
Method: BSK_KF3CT is a cell-based, multiplexed-readout assay that uses keratinocytes and foreskin fibroblasts, a human skin primary cell co-culture, with measurements taken at 24 hours after chemical dosing in a 96-well plate.BSK_KF3CT_MCP1 is an assay component measured in the BSK_KF3CT assay. It measures MCP-1 antibody related to regulation of gene expression using ELISA technology.Data from the assay component BSK_KF3CT_MCP1 was analyzed into 1 assay endpoint. This assay endpoint, BSK_KF3CT_MCP1, was analyzed with bidirectional fitting relative to DMSO as the negative control and baseline of activity. Using a type of binding reporter, gain or loss-of-signal activity can be used to understand changes in the signaling as they relate to the gene CCL2. Furthermore, this assay endpoint can be referred to as a primary readout, because this assay has produced multiple assay endpoints where this one serves a signaling function. To generalize the intended target to other relatable targets, this assay endpoint is annotated to the cytokine intended target family, where the subfamily is chemotactic factor.
The levels of cell surface (or secreted, indicated by the prefix "s") biomarker endpoints were measured by ELISA. Overt cytotoxicity to cells in confluent adherent cultures (all systems other than the BT system) was assessed by measuring total protein levels using sulforhodamine B (SRB) staining in parallel cultures at the time of biomarker measurements, indicated as SRB endpoints. For proliferation assays for adherent cell types, individual cell types are cultured at sub-confluence and relative cell numbers quantified by SRB staining at time points optimized for each system (48 h: 3C and CASM3C systems; 72 h: BT and HDF3CGF systems; 96 h: SAg system). SRB was performed by staining cells with 0.1% SRB after fixation with 10% TCA and reading wells at 560 nm.Viability and proliferation of PBMC (T cells) was quantified by Alamar Blue reduction for the SAg and BT systems. For PBMC viability (referred to as PBMC Cytotoxicity within the assay endpoint names), cells were plated (75,000/well in a 96-well plate) and then chemical samples added for 1 h before addition of activators, SEB and TSST-1 (20 ng/mL final concentration each). Cells were incubated for 90 h. Then, Alamar Blue (20 uL/well) (Invitrogen, Cat DAL1100) was added for 6 h, and the plates were read with a fluorescence microplate reader at 546/580 nm (excitation/emission). For PBMC proliferation, cells were plated and activated as above but incubated for only 16 h prior to addition of Alamar Blue. Plates were read after 6 h.

Which outcome does the source give for `c1ccc2cc3c(ccc4ccccc43)cc2c1` here?
The outcome was “inactive”.

Which AC50 does the source give for `Cc1oc(-c2ccccc2)nc1CCOc1ccc(C[C@H](Nc2ccccc2C(=O)c2ccccc2)C(=O)O)cc1` here?
Its AC50 is 5.22 µM (active).

With `c1ccc2c(c1)ccc1ccccc12` as the molecule, how does the outcome read?
Its outcome is “inactive”.

With `CC[C@H](c1ccc(O)cc1)[C@@H](CC)c1ccc(O)cc1` as the molecule, how does the AC50 read?
The AC50 was 32.7 µM (active).

With `Oc1cc2ccccc2c2ccccc12` as the molecule, how does the AC50 read?
Its AC50 is 6.26 µM (active).

With `ClC1=C(Cl)C(Cl)(Cl)C(Cl)=C1Cl` as the molecule, how does the AC50 read?
Its AC50 is 9.19 µM (active).

Which AC50 does the source give for `CC(C)(C)c1cccc(C(C)(C)C)c1O` here?
The AC50 was 34.4 µM (active).

For `N#C[C@@H]1CC(F)(F)CN1C(=O)CNC1CC2CCC(C1)N2c1ncccn1` (stereo not given in full), which outcome is on record?
The outcome was “inactive”.

For `CCCCC(CC)COC(=O)CCCCC(=O)OCc1ccccc1` (stereo not given), which outcome is on record?
Its outcome is “inactive”.

How did the outcome turn out when `CCCCCCCCC(=O)O` was run?
Its outcome is “inactive”.

How did the AC50 turn out when `CC1=C(/C=C/C(C)=C/C=C/C(C)=C/C(=O)O)C(C)(C)CCC1` was run?
Its AC50 is 32.4 µM (active).

`OCCC(F)(F)C(F)(F)C(F)(F)C(F)(F)C(F)(F)C(F)(F)C(F)(F)C(F)(F)F` was tested. Which AC50 did it give?
The AC50 was 20.1 µM (active) and 18 µM (active).

What about the outcome of the same molecule?
The outcome was “inactive”.

`CCc1nn(C2CCCCC2)c2cc(C3(C#N)CCC(C(=O)O)CC3)ccc12` (stereo not given) was tested. Which AC50 did it give?
Its AC50 is 20 µM (active).

For `OCCC(F)(F)C(F)(F)C(F)(F)C(F)(F)C(F)(F)C(F)(F)F`, which outcome is on record?
Its outcome is “inactive”.

For `CCCCC(CC)COC(=O)CCCCC(=O)OCC(CC)CCCC` (stereo not given), which outcome is on record?
Its outcome is “inactive”.

`COC(=O)CCCCC(=O)OC` was tested. Which outcome did it give?
Its outcome is “inactive”.

Which outcome does the source give for `CCCCCCCC(=O)O` here?
Its outcome is “inactive”.

Which outcome does the source give for `CC[C@H](C)[C@@H](C(=O)O)n1sc2ccccc2c1=O` here?
The outcome was “inactive”.

How did the outcome turn out when `O=[N+]([O-])c1ccc(O)cc1` was run?
The outcome was “inactive”.

How did the outcome turn out when `CC(O)CO` (stereo not given) was run?
Its outcome is “inactive”.

`COCC(C)O` (stereo not given) was tested. Which outcome did it give?
Its outcome is “inactive”.

With `CCCCCCCCCCCCc1ccccc1S(=O)(=O)O` as the molecule, how does the AC50 read?
Its AC50 is 24.3 µM (active).

`C[C@@H]1C[C@H]2[C@@H]3CCC4=CC(=O)C=C[C@]4(C)[C@@]3(F)[C@@H](O)C[C@]2(C)[C@@]1(O)C(=O)COP(=O)(O)O` was tested. Which outcome did it give?
Its outcome is “inactive”.

`CCN(CC)CCNc1ccc(CNC=O)c2sc3ccc(OC)cc3c(=O)c12` was tested. Which AC50 did it give?
Its AC50 is 36.6 µM (active).

Which outcome does the source give for `OC1CCCCC1` here?
Its outcome is “inactive”.

How did the outcome turn out when `CCCOC(=O)c1ccc(O)cc1` was run?
The outcome was “inactive”.

How did the AC50 turn out when `CC(C)(C)c1ccc(O)c(C(C)(C)C)c1` was run?
The AC50 was 13.4 µM (active).

With `CCCCOCCO` as the molecule, how does the outcome read?
Its outcome is “inactive”.

Which AC50 does the source give for `O=C(O)Cc1cc(I)c(Oc2cc(I)c(O)c(I)c2)c(I)c1` here?
The AC50 was 11 µM (active).

Which AC50 does the source give for `CC#C[C@]1(O)CC[C@H]2[C@@H]3CCC4=CC(=O)CCC4=C3[C@@H](c3ccc(N(C)C)cc3)C[C@@]21C` here?
Its AC50 is 34.2 µM (active).

With `CCc1ccc(CCOc2ccc(CC3SC(=O)NC3=O)cc2)nc1` (stereo not given) as the molecule, how does the outcome read?
Its outcome is “inactive”.

Which AC50 does the source give for `CCC(=C(c1ccc(O)cc1)c1ccc(OCCN(C)C)cc1)c1ccccc1` here?
Its AC50 is 10.2 µM (active).

`CC(=O)CC(C)(C)O` was tested. Which outcome did it give?
The outcome was “inactive”.

With `CC(C)CCCCCCOC(=O)CCCCC(=O)OCCCCCCC(C)C` as the molecule, how does the outcome read?
The outcome was “inactive”.

With `CC(C)(C)c1cc(C(C)(C)C)c(O)c(C(C)(C)C)c1` as the molecule, how does the outcome read?
Its outcome is “inactive”.

With `O=C(OCCOCCOC(=O)c1ccccc1)c1ccccc1` as the molecule, how does the outcome read?
The outcome was “inactive”.

With `Nc1cccc2c(N)cccc12` as the molecule, how does the outcome read?
Its outcome is “inactive”.

With `c1ccc2c(c1)Cc1ccccc1-2` as the molecule, how does the outcome read?
Its outcome is “inactive”.

`COc1ccc([N+](=O)[O-])cc1N` was tested. Which outcome did it give?
Its outcome is “inactive”.
